Only some compounds are listed: those with a hit (about 2.9% of all), similar ones and a draw of the others.
D3 ag = activates the human D3 dopamine receptor. P35462. D3R DiscoveRx beta-arrestin cells, luminescence, 90 min. hit rate 0.58% among 410,000. max activation, %. AID 652048; in the data active means max activation above about 30%; further: 0% is about no effect
Target sequence (P35462 whole entry, looked up): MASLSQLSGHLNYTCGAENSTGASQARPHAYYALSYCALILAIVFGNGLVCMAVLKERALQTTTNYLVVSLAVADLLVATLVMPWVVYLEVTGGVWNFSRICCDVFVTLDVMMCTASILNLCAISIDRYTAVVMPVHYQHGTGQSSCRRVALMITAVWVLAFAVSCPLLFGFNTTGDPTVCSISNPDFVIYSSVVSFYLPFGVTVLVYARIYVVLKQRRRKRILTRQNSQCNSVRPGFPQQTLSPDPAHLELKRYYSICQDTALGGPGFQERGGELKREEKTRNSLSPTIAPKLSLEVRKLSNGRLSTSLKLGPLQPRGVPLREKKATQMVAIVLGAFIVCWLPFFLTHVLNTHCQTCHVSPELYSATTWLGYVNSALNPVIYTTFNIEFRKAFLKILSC
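Agonist mode: compounds and dopamine controls were applied to plated cells for 90 min at 37 degrees C after an overnight attachment at 1500 cells/well. Luminescent read-out followed 30 - 60 minutes at room temperature with DiscoveRx detection reagent.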
DRD3 antagonist = antagonists of human D3 dopamine receptor; P35462; D3R cells, DiscoveRx beta-arrestin luminescence, antagonist mode; active compounds read low; max response, negative = inhibition, %; hit rate 2.5% among 360,000; AID 652054; in the data active means max response below about -50%; inconclusive means no clear call, values can overlap the other calls; further: on the % scale 0 is the no-effect control and ±100 the full control effect
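Cells plated overnight at 1500 cells/well, then exposed to library compounds with dopamine controls for 90 minutes at 37 degrees C. DiscoveRx reagent added for 30–60 minutes at room temperature; luminescence read, quantitative HTS format.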
Integrin act MD = integrin-mediated muscular dystrophy alleviation activation; alpha7betagal myoblasts, beta-gal FDG fluorescence, 48 h; Potency, µM (titrated, usually from 38.3 µM), inactives show at the highest dose activation, actives largely listed as activators; hit rate 0.064% among 350,000; active means well fitted activation curve with a large enough effect; inconclusive means small, poorly fitted or top-dose-only effect; inactive means no such curve, though single readings can be large or run the other way;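 further: potency means the concentration at half of the fitted maximal effect; 100% = response of the positive control SU9516; nearly all actives have a fitted effect of over 60% in size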
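alpha7betagal+/- myoblasts (passage 13, 250/well) treated 48 h at 37C with compounds at 1:260 dilution of DMSO stock. Lysed, then beta-galactosidase activity read as FDG fluorescence (ex 480/em 540) after 30 min, with pre-read for autofluorescence.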
* = called active by the depositor; ? = inconclusive; . = no result shown; [ ] = remark or other dose.

SMILES	D3 ag	DRD3 antagonist	Integrin act MD
COc1cccc(C(C)(O)c2nc(-c3ccccc3C)cs2)c1 (centres undefined)	1.8	11.8	.
CNc1nnc(-c2cc3ccccc3oc2=O)s1	0.9	-1.9	12.0%
NC(=O)CN1C(=O)NC2(CCCc3sccc32)C1=O (centres undefined)	3.5	5.9	-15.5%
CC(O)(c1ccccc1)c1nc(/C=C/c2ccccc2)cs1 (centres undefined)	-16.5	-62.0*	.
COc1ccc(OCC(=O)NCC(c2ccc(OC)cc2)N2CCOCC2)cc1 (centres undefined)	-34.7	.	.
O=C(CCCN1C(=O)/C(=C/c2ccccc2)SC1=S)Nc1cccc(O)c1	-0.8	-21.6	-39.6%
CC(=O)Nc1cccc(-c2ccnc3c2CC(C(=O)NCc2ccc(N4CCN(C)CC4)cc2)O3)c1 (centres undefined)	-5.9	-4.6	.
COc1cc(OC)cc(C(=O)NC(C(=O)OCn2nnc3ccccc3c2=O)C(C)C)c1 (centres undefined)	7.8	12.3	-55.5%
CCc1nnc(NS(=O)(=O)c2ccc(NC(=S)NC(=O)/C=C/c3ccc(OC)cc3)cc2)s1	-30.5	-72.8*	9.1%
CC(=O)NCCCCCCNC(C)=O	-23.6	-15.7	.
O[Si](CCCN1CCCCC1)(c1ccc(F)cc1)C1CCCCC1 (centres undefined)	-87.0	-109.6*	.
C[C@@]12C(=O)OC(=O)[C@]1(C)C1CCC2O1	-67.9	-86.7*	.
Cc1ccc(NC(=O)COc2cccc(-n3cnnn3)c2)cc1[N+](=O)[O-]	0.5	-4.3	-33.7%
Cc1ccc(-n2nc3c(N4CCC(C(=O)N5CCC(C(N)=O)CC5)CC4)nnc(C)c3c2C)cc1	2.2	-4.2	-5.9%
COC(=O)c1ccc(CN2CCC(CO)(Cc3cccc(OC)c3)CC2)cc1	-9.0	-79.8*	3.2%
COc1cc(OC)cc(-c2sc3ccc(OC)cc3c2C#CCO)c1	39.7*	2.5	-17.5%
COc1ccc(N2CCN(CCNC(=O)Nc3ccc(Cl)cc3)CC2)cc1	-29.3	?	-16.6%
COc1ccc(C)cc1NC(=O)c1ccccc1NS(=O)(=O)c1ccc(Cl)s1	-4.2	1.2	-17.7%
CCCCCCCCN1C(=O)[C@H](CC(=O)NCc2cccs2)C[C@@]2(C(=O)OC)CC(C)(C)CC=C12	44.3*	41.7	.
CC1=C(c2ccc(C)cc2)S(=O)(=O)NC1=NCCCN1CCN(c2ccc(F)cc2)CC1	-37.3	.	.
CCOc1ccc(C(=O)O/N=C(\N)c2ccccn2)cc1	-4.6	6.9	13.2%
O=C(Nc1ccc(NC(=S)NC(=O)C(c2ccccc2)c2ccccc2)cc1)c1ccccc1	-1.8	-8.9	?
CCSC1=N/C(=C\c2ccc(C(=O)O)cc2)C(=O)S1	8.4	-17.9	-7.3%
COc1ccc(-n2nc(C(=O)c3cccs3)cc(-c3nc4ccccc4[nH]3)c2=N)cc1	-6.3	-55.7*	-12.5%
CCN(CC)S(=O)(=O)c1ccc(N2CCN(CCOc3ccc(OC)cc3)CC2)nc1	61.1*	-6.4	-1.4%
SMILES	D3 ag	DRD3 antagonist	Integrin act MD
O=C(OCCN1CCCCC1)c1ccc(Cl)cc1	-19.8	-78.2*	-7.9%
CCOC(=O)/C=C(\C)Sc1cc(=O)oc2ccccc12	-0.3	-25.5	-28.1%
COc1cccc(C(NC(=O)C2CCN(CCCOc3ccccc3)CC2)c2ccccn2)c1 (centres undefined)	-21.2	-88.6*	.
O=C(C[C@H]1C/C=C\C[C@H](Cc2ccc(F)cc2)C(=O)OC[C@@H]2CCCN2C1=O)N[C@H](CO)Cc1ccccc1	-2.1	5.2	14.0%
CCOC(=O)CSc1nnc2cc(C)c3ccccc3n12	6.5	13.9	-11.7%
CCCOc1ccc(C2C3=C(Nc4nc(N)[nH]c(=O)c42)c2ccccc2C3=O)cc1 (centres undefined)	-8.6	-55.0*	-36.1%
CC1Cc2ccccc2N1C(=O)CN1CCN(Cc2ccccc2)CC1 (centres undefined)	-11.1	-78.4*	-17.6%
CNS(=O)(=O)c1ccc(NC(=O)C2c3ccccc3Oc3ccccc32)cc1	-11.1	-17.4	9.5%
CN1CCN(c2nc(-c3ccco3)cc(C(F)(F)F)n2)CC1	-31.8	-92.0*	1.9%[7.66 µM]
O=C(COC(=O)CCc1c[nH]c2ccccc12)NC(c1ccccc1)c1ccccc1	39.5*	5.0	12.7%
CCc1cc(C(=O)NCC(c2ccco2)N2CCCCC2)sc1C (centres undefined)	-8.6	-59.4*	-10.2%
C#CCOc1ccccc1CNc1ccccc1	2.9	-3.0	8.0%
Nc1c(N(Cc2ccccc2)C(=O)COc2cccc(Cl)c2)c(=O)[nH]c(=O)n1Cc1ccccc1	-1.3	12.6	-39.3%
Cc1noc(C)c1C(=O)N1CCCC(C(=O)c2ccc(Cl)cc2)C1 (centres undefined)	-11.0	-11.8	4.9%
Cn1[nH]c2c(c1=O)[C@H](c1ccc(F)cc1)O[C@H](CCc1ccccc1)C2	-6.2	0.0	.
Cc1ccccc1-c1ccc(CN2CCN(C)C(CCO)C2)cc1 (centres undefined)	-8.3	14.0	?
O=C(/C=C/c1ccc(Cl)cc1Cl)N1CCc2ccccc21	-10.6	-18.1	19.9%
COc1ccccc1CNC(=O)Cn1c(=O)oc2cc(S(=O)(=O)N3CCC(C)CC3)ccc21	-23.3	.	.
COc1cc(-c2cc(C(=O)N(C)Cc3ccccc3)c3ccccc3n2)cc(OC)c1OC	32.5*	15.5	-8.9%
COc1ccc(CCC(=O)N2CCN(C3CCCCC3)CC2)cc1	18.5	12.8	-5.3%
CCCCOc1ccc(C(=O)NN2C(=O)NC3(CCCCC3)C2=O)cc1OC	1.8	9.5	-10.7%
CSc1nc(NS(=O)(=O)c2cc(C)c(Cl)cc2Cl)nn1C	4.8	17.4	-30.5%
Cc1ccccc1C(=O)Nc1scc(-c2ccc(Br)cc2)c1C(=O)O	10.2	16.5	2.82µM*
O=C(CNC(=O)c1ccccc1)OC(C(=O)Nc1cc(C(F)(F)F)ccc1Cl)c1ccccc1 (centres undefined)	0.4	13.9	13.8%
CN(CCCOc1ccccc1F)Cc1ccccc1	-30.6	-85.5*	4.6%
SMILES	D3 ag	DRD3 antagonist	Integrin act MD
CC(=O)N(CCCc1ccc(C(C)(C)C)cc1)CCCN(C)C	-26.0	-28.3	-36.2%
COc1cc(C(=O)N2CCCc3ccccc32)c([N+](=O)[O-])cc1OC	-2.0	-6.0	0.0%
c1ccc(CCCNCC2COc3ccccc3O2)cc1 (centres undefined)	17.1	?	0.0%
CCN(Cc1ccccc1)c1ccccc1	-8.8	22.4	.
COc1ccc(C2CC(=O)Oc3c(C(CCN4CCOCC4)c4cc(OC)c(OC)c(OC)c4)c(OC)cc(OC)c32)cc1 (centres undefined)	-15.9	0.0	1.7%
O=C(NCCN1CCC(n2c(=O)[nH]c3ccccc32)CC1)N1c2ccccc2Sc2ccccc21	-13.2	-111.4*	.
Cc1nc2ccn(Cc3ccco3)c(=O)c2cc1C(=O)N1CCN(c2ccccc2)CC1	8.5	.	.
COc1ccc(N2C(=O)CC(Sc3nc(C)c4c(n3)CCCC4)C2=O)cc1 (centres undefined)	-2.6	6.1	-12.1%
O=C(COc1ccccc1)Nc1ccc([N+](=O)[O-])cc1	1.9	-11.4	12.6%
CC1CCN(CCCNC(=O)c2n[nH]c(=O)c3ccccc23)CC1	0.5	-61.8*	-5.5%
CC(=O)N1CCC2(CC1)OC(=O)C(C)=C2C(=O)NCc1ccc(Cl)cc1	-5.6	.	.
O=C(c1ccccc1)N1CCC(=O)N(C(CO)Cc2ccccc2)CC1 (centres undefined)	-24.3	?	-30.1%
O=C1C(=C(c2ccccc2)N2CCOCC2)Cc2ccccc21	-19.8	-124.7*	-61.1%
Cc1cc(N2C(=O)C(O)=C(C(=O)c3cccs3)C2c2cccc(O)c2)no1 (centres undefined)	0.3	10.1	-5.5%

Screens deposited in PubChem by National Center for Advancing Translational Sciences (NCATS).
